Shown are actives, neighbours in structure and some others; about 10% of the full set was active somewhere.
CCT modulator: modulators of cytosolic chaperonin (CCT/TRiC) activity | AID 651819 | activity change, % (concentration not given with the values), hits read low | 360,000 compounds, 0.3% hits | purified chaperonin ATPase assay, HTRF ADP detection, 30 min; in the data active = activity change below about -30%
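We incubate TRiC, 40 or 20 nM final, with library compounds at 76 uM and 10 uM ATP for 30 min at 37 °C. ADP formed is detected with Transcreener HTRF reagents after 30 min at room temperature.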
PLK1 PBD inh: inhibitors of human PLK1 polo-box domain binding | Plk1 PBD binding of FITC phosphopeptide, fluorescence polarization | Potency, µM, without a hit: max response, negative = inhibition, actives largely listed as inhibitors | 360,000 compounds, 2.8% hits; also: potency is read from the fitted curve at half-maximal effect; series mostly up to about 57 µM; nearly all actives have a fitted effect of over 65% in size
Target sequence (P53350 whole entry, looked up, the tested form may be a part): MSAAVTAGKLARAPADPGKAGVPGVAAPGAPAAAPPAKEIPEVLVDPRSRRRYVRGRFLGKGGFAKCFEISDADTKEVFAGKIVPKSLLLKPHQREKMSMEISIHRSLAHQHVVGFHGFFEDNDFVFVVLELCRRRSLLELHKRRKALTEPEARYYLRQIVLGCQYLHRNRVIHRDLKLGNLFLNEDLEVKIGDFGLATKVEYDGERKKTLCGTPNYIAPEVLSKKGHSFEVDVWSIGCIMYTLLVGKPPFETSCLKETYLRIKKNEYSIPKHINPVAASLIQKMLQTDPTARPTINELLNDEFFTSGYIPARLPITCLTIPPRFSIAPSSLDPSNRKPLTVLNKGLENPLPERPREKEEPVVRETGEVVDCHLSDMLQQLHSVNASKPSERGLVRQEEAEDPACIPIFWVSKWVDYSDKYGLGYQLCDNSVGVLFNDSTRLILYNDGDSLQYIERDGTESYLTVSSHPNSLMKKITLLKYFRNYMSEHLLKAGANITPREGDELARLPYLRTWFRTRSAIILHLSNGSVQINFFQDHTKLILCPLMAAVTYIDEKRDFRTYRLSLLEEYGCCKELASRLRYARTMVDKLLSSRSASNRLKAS
Sfp PPTase inh: inhibitors of Bacillus subtilis Sfp phosphopantetheinyl transferase | Potency, µM, inactives show largest response in the series, negative = inhibition, usual class: inhibitors | 310,000 compounds, 3.5% hits | AID 1490 | Biochemical Sfp PPTase activity, qHTS | Q9F4F7;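 also: the enzyme is Sfp with the accession as filed and its product quenches rhodamine fluorescence; potency is read from the fitted curve at half-maximal effect; 0% = enzyme reaction without inhibitor and -100% = no enzyme wells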
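Step 1, compound plus 15 nM Sfp-PPTase, 15 min, room temperature. Step 2, add rhodamine-CoA (5 uM) and BHQ-2-YbbR (12.5 uM). Step 3, read 525/598 nm fluorescence at 0 and 30 min.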
VDR inh: vitamin D3 receptor (human) inhibition; 400,000 compounds, 0.93% hits; VDR-SRC2-3 peptide fluorescence polarization, 2 h; Potency, µM, inactives show max response, negative = inhibition, most hits filed as inhibitors; AID 504847; P11473; also: potency is read from the fitted curve at half-maximal effect
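The screen uses fluorescence polarization to detect compounds that interfere with recruitment of the SRC2-3 coactivator peptide to VDR; plates are read after 2 h at room temperature.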
G9a inh: inhibitors of human histone lysine methyltransferase G9a; Q96KQ7; G9a H3K9 monomethylation, AlphaScreen, 2 h; Potency, µM (series often up to 102 µM), for the others: at the top dose activity, negative = inhibition, most hits filed as inhibitors; 350,000 compounds, 8.8% hits; also: potency is read from the fitted curve at half-maximal effect; nearly all actives have a fitted effect of over 75% in size
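Using a bead-based AlphaScreen, monomethylated H3K9 product from 2 h room-temperature reactions (G9a 20 nM, peptide 500 nM, SAM 20 uM) was detected with 0.5 ug/mL rabbit anti-H3K9me1 antibody.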
MmCpn inh: blocks the Methanococcus maripaludis chaperonin Mm-Cpn; purified Mm-Cpn ATPase, ADP Transcreener TR-FRET; Potency, µM (highest dose often 76.9 µM), for the others: top-dose activity, negative = inhibition, hits mostly inhibitors; 330,000 compounds, 0.031% hits; also: potency is read from the fitted curve at half-maximal effect; nearly all actives have a fitted effect of over 80% in size
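25 nM Mm-CPN + cpd, 10 min 37°C; + 10 uM ATP, 30 min 37°C; buffer 30 mM Tris pH 7.4, 100 mM KCl, 5 mM MgCl2, 1 mM DTT; Transcreener ADP HTRF detection 30 min RT.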
The depositor's hits bear a star; [ ] = remark or other dose. Unless noted, calls follow the shape of the dose curve; as a rule, active = well fitted curve in the direction sought with a large enough effect; inconclusive = small, poorly fitted or top-dose-only effect, or another doubt; inactive = no such curve, though single readings can be large; an effect the other way counts as inactive or inconclusive. Unless noted, % is scaled to controls: 0 for no effect and ±100 for the full control effect.

Results for CCCC[n+]1ccn(-c2nc3ccccc3nc2[N-]S(=O)(=O)c2ccc(C)cc2)c1 ?
CCT modulator: 2.7; PLK1 PBD inh: -14.1%; Sfp PPTase inh: 7.8%; VDR inh: 8.5%; G9a inh: 17.6%[59 µM]; MmCpn inh: -4.7%

Results for COc1ccc(NC(=O)CC2C(=O)N(c3ccc(F)cc3)C(=O)N2Cc2cccnc2)cc1 (stereo unspecified) ?
VDR inh: 1.8%; G9a inh: inconclusive

How did Cc1ccnn1C(C)C(=O)O (stereo unspecified) do in these assays?
CCT modulator: -0.3; PLK1 PBD inh: -14.2%; Sfp PPTase inh: 11.9%; VDR inh: 24.2%; G9a inh: 50.1µM*; MmCpn inh: 1.4%

What do the screens show for `O=S(=O)(O)c1ccc2c(c1)-c1nc-2nc2[nH]c(nc3nc(nc4[nH]c(n1)c1ccc(S(=O)(=O)O)cc41)-c1ccc(S(=O)(=O)O)cc1-3)c1ccc(S(=O)(=O)O)cc21`?
Sfp PPTase inh: inconclusive; VDR inh: 25.1µM*

How did COc1cccc(-n2nnc3c(=O)n(Cc4ccc(Br)cc4)cnc32)c1 do in these assays?
CCT modulator: 0.5; PLK1 PBD inh: 1.5%; Sfp PPTase inh: 35.5µM*; VDR inh: 4.1%; G9a inh: 15.0%[59 µM]; MmCpn inh: 0.4%

What do the screens show for `O=C(NC(=S)Nc1ncccn1)c1ccc(F)cc1`?
CCT modulator: -0.2; PLK1 PBD inh: -12.2%; Sfp PPTase inh: 15.8µM*; VDR inh: 1.7%; G9a inh: 8.91µM*; MmCpn inh: 1.2%

What do the screens show for `Cn1cc(CN2CC3C[C@@H]4CC2C[C@H](C3)C4)c(-c2ccc3c(c2)OCCO3)n1`?
CCT modulator: -3.2; PLK1 PBD inh: -4.6%; Sfp PPTase inh: -17.6%; VDR inh: -4.4%; G9a inh: 50.1µM*; MmCpn inh: 2.2%

How did C/C(=N/NC(=O)COc1cc(C)ccc1C(C)C)C(=O)O do in these assays?
CCT modulator: 0.1; PLK1 PBD inh: -0.5%; Sfp PPTase inh: -13.1%; VDR inh: 4.6%; G9a inh: inconclusive; MmCpn inh: -1.4%

How did CCN(CC)CCN1C2=C(C(=O)CC(C)(C)C2)C(c2cccc(F)c2)C2=C1CC(C)(C)CC2=O do in these assays?
CCT modulator: -1.8; PLK1 PBD inh: -15.2%; Sfp PPTase inh: 23.1%; VDR inh: 3.4%; G9a inh: 14.9%; MmCpn inh: 2.1%

Results for COC(CNC(=O)c1cc(C)nn1-c1ccccc1)OC ?
CCT modulator: -0.6; PLK1 PBD inh: 23.8µM*; Sfp PPTase inh: 22.6%; VDR inh: -11.6%; G9a inh: -34.5%; MmCpn inh: 2.0%

How did CCOc1ccc2nc(NC(=O)CN3CCN(C)CC3)sc2c1 do in these assays?
CCT modulator: -0.9; PLK1 PBD inh: -11.3%; Sfp PPTase inh: -0.6%; VDR inh: -20.5%; G9a inh: 35.5µM*; MmCpn inh: 1.8%

Results for Cc1ccc(NC(=O)C(=Cc2ccc(C(=O)O)cc2)C(=O)Nc2ccc(C)cc2C)c(C)c1 ?
CCT modulator: 0.2; PLK1 PBD inh: -7.1%; Sfp PPTase inh: -4.9%; VDR inh: 25.1µM*; G9a inh: 6.8%[12.7 µM]; MmCpn inh: -11.2%

What do the screens show for `Cc1cccc(C(=O)NCC(=O)N(C)CC(=O)Nc2ccc(N3CCOCC3)cc2)c1`?
CCT modulator: -0.1; PLK1 PBD inh: -3.9%; Sfp PPTase inh: 6.0%; VDR inh: -4.3%; G9a inh: inconclusive; MmCpn inh: 0.5%

Results for Cc1ccc(OCCN2C(=O)c3ccccc3C2=O)cc1 ?
CCT modulator: 2.9; PLK1 PBD inh: -2.1%; Sfp PPTase inh: -17.0%; VDR inh: 10.1%; G9a inh: 3.3%[12.7 µM]; MmCpn inh: -1.1%

Results for Clc1ccc(/C=N/N2CCN(Cc3ccccc3Cl)CC2)cc1 ?
CCT modulator: -1.5; PLK1 PBD inh: -2.3%; Sfp PPTase inh: -14.3%; VDR inh: -16.0%; G9a inh: inconclusive; MmCpn inh: 4.2%

Results for COc1ccc(C(C(=O)NCc2ccccc2)N(C(=O)Cn2nnc3ccccc32)c2cccc(OC)c2)cc1 (stereo unspecified) ?
VDR inh: 8.4%; G9a inh: 1.3%[59 µM]
